{
  "source": "PubChem BioAssay AID1508600",
  "about": "(Functional Genomics Laboratory (NCATS/FGL), 2020)",
  "note": "In all, about 53,000 sequences went through this assay and about 3,700 (7%) were called active. The entries come from a sample that favours actives as a whole. A number with no mark means an inactive call.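 How the source made its calls: active means gene knockdowns whose robust z-score for IL-1 alpha signal is at least 2 or at most -2, so actives lie on both sides; inactive means the rest.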",
  "data": [
    {"assay": "Components of the Cytosolic LPS Sensing Pathway: Gene Identification via Genome-wide siRNA Screen;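 further: robust z of the log signal after scaling to non-targeting control siRNA wells of the plate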", "conditions": "RAW264.7 macrophages, IL-1a HTRF, actives lie on both sides, screened at 100 nM (by protocol), cells primed 5 h with Pam3CSK4 first", "outline": "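Knockdown: 100 nM siRNA, 48h, RAW264.7. Stimulation: Pam3CSK4 5 h, then LipidA via TransIT-TKO 24 h. Output: supernatant IL-1a HTRF, negative-control-normalized, log robust z-score; viability by CellTiter-Glo.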", "values": [
      {"sequence": "GCCUGUGUAUUCUCGCUAUTT against Mon1a", "z-score": 0.345},
      {"sequence": "GCAGACGACAAGUUCUACATT against Tbcb", "z-score": -0.666},
      {"sequence": "GCCAACGAAAAAUGACCUCTT against Wnt2", "z-score": -0.046},
      {"sequence": "GGUUUUGCCUCCCAUAGUATT against Ssty1", "z-score": 0.112},
      {"sequence": "GAUCCUCACGAAAUAGGUATT against Olfr1372-ps1", "z-score": 0.737},
      {"sequence": "GCCCAUAUCGGAGAAGAUUTT against Cap2", "z-score": -1.97},
      {"sequence": "GGGAUGCUAACAGGUGUCATT against Tkfc", "z-score": -0.12},
      {"sequence": "GGAUGCAAUCGACAUGGAGTT against Atp5pb", "z-score": "2.71 (active)"},
      {"sequence": "GGAUGAAGAACUGACUCCGTT against Mboat2", "z-score": -0.108},
      {"sequence": "GGGCUAGCCUAGAUAAAAATT against Sltm", "z-score": -1.38},
      {"sequence": "UCUGCUCAACAUCGUCAAUTT against Sstr3", "z-score": 0.719},
      {"sequence": "GGCACAGAUUGUGGUGAAGTT against Ccdc43", "z-score": -0.518},
      {"sequence": "GGUCUUAAGGAGAAAUGAATT against Cbln2", "z-score": -0.48},
      {"sequence": "UACUUGUAGCCAUGGCUCUTT against Olfr685", "z-score": 0.334},
      {"sequence": "GCCAGGGACUUGCUAUUGATT against Txlna", "z-score": -0.24},
      {"sequence": "GGUAAAAAGGGUGUGUACUTT against Pdzk1", "z-score": 0.00178},
      {"sequence": "GGUCAACAGUUACAUCGAGTT against Vps33a", "z-score": 0.273},
      {"sequence": "GGAGUUUUGAAUAAACCAATT against Tmc7", "z-score": -0.2},
      {"sequence": "GGGUCCUUUUUCACAUGGUTT against Asph", "z-score": "2.82 (active)"},
      {"sequence": "GGCUUGAUGGGCUUUUUGCTT against Ndufb8", "z-score": 0.285},
      {"sequence": "GCUCCAAUAGCGUAUAUUATT against Pigt", "z-score": -0.75},
      {"sequence": "GGCAACAAUAGUUCAGAAGTT against Rps6ka5", "z-score": 1.5},
      {"sequence": "CGGUUCUUCCAUCAAAUGGTT against Prodh", "z-score": 1.07},
      {"sequence": "CCCAGACGAGAACUGUAUCTT against Sqor", "z-score": -0.0381},
      {"sequence": "GGAUAAGGUAGAAUUACUGTT against Slc26a4", "z-score": "3.06 (active)"},
      {"sequence": "GGGCUAUGUUCGAAGUAAATT against Kbtbd3", "z-score": -0.848},
      {"sequence": "GCUGACCUUUGUAAGUUAUTT against Ttc17", "z-score": -0.369},
      {"sequence": "CCAUGUCGUAUGUGAUUCUTT against Hils1", "z-score": -0.528},
      {"sequence": "GGUUGUAAUAGCCUUAGCCTT against Rassf8", "z-score": "-2.87 (active)"},
      {"sequence": "GGUUUAAGCUUUUUGUGGATT against D130079A08Rik", "z-score": 0.0133},
      {"sequence": "GCAGUAUGUAAACCCUUACTT against Olfr1463", "z-score": 0.558},
      {"sequence": "GGUCGACAUUUUGAAGGAGTT against Fthl17e", "z-score": "-2.63 (active)"},
      {"sequence": "CCUUCAGUGGUUUGAACCGTT against Dnd1", "z-score": "2.59 (active)"},
      {"sequence": "GCCAGUGCUGGUUUGAAAUTT against Clip4", "z-score": 1.67},
      {"sequence": "GGAACAUGGCACUUUCGUGTT against Pcdh10", "z-score": 0.905},
      {"sequence": "GGCAGAACGGAAUAAAAUGTT against Stag2", "z-score": "-3.03 (active)"},
      {"sequence": "GGUCAAUAUUGGCUUAUGUTT against Tmem42", "z-score": -1.43},
      {"sequence": "GGAGCCCUUGCUCUUUAACTT against Izumo1r", "z-score": "-2.23 (active)"},
      {"sequence": "CCAGUGAUCAGUUUUAACGTT against Adamts20", "z-score": 0.184},
      {"sequence": "GCUUGUAUGAGAUUACCUATT against Ttc1", "z-score": 1.19},
      {"sequence": "GGCACACUCACUCCUUUGATT against Mis18bp1", "z-score": 0.145},
      {"sequence": "GGUUAUGUCGCUAAGGAAATT against Tmem50a", "z-score": -0.392},
      {"sequence": "GCCGAUUCAAUACUGUGACTT against Rnf149", "z-score": -0.649},
      {"sequence": "GCUCAACACUCGACAUUGUTT against Rrm1", "z-score": "-2.56 (active)"},
      {"sequence": "GGAUCACUUUGACCACAACTT against Rab31", "z-score": 1.43},
      {"sequence": "GGGCUUUUACUCCUACCUGTT against Slc43a2", "z-score": -0.794},
      {"sequence": "GCAUGCGUGAGAAACUGAUTT against Clec2e", "z-score": -0.152},
      {"sequence": "GGCACAGAAAAUCUUCAAATT against Ap2a1", "z-score": 0.97},
      {"sequence": "CGUAGUGUUCUGUGUUUAUTT against Mif", "z-score": 1.36},
      {"sequence": "GCAAGACGGUGAUUGUAACTT against Pck2", "z-score": -0.243},
      {"sequence": "GCCUUGUAGACCAGUUCUATT against 9530085L02Rik", "z-score": "2.15 (active)"},
      {"sequence": "GCAAGUAGUUAGCUCAGGGTT against Gabpb1", "z-score": -0.752},
      {"sequence": "GGAACUGAUAUCAUGUACATT against Slc25a5", "z-score": "2.15 (active)"},
      {"sequence": "GGCUCUAUCUUAAAAUAACTT against 4930542C12Rik", "z-score": 0.125},
      {"sequence": "ACAUUUAUCACGACCCUUCTT against Olfr777", "z-score": 1.3},
      {"sequence": "GGCUGGUUGGAAGGAAAAUTT against Ints6l", "z-score": "2.1 (active)"},
      {"sequence": "GCUAUUUUUAUAAGGGCCATT against Sh2b2", "z-score": "2.94 (active)"},
      {"sequence": "GCUCUUCCGCACUUUCAUUTT against H2al1m", "z-score": 1.37},
      {"sequence": "AUACGAUUUUUGUACUGCUTT against Defa4", "z-score": 0.305},
      {"sequence": "GGCAAGUGCCCAAGUUUGUTT against Ifi35", "z-score": 1.08},
      {"sequence": "GGAGAGAAAGAACUGGAAATT against Fam78a", "z-score": 0.357},
      {"sequence": "GGCCUUGCUUUCAUAAAGUTT against Mrpl49", "z-score": 0.348},
      {"sequence": "GCCAAAGUAGUUGAACCUUTT against Cibar1", "z-score": -0.48},
      {"sequence": "GGAUACCUGAAAAUUGAUATT against Npr1", "z-score": -0.667},
      {"sequence": "GGAGGUGAUGCAGAUGCUGTT against Gpi1", "z-score": "3.06 (active)"},
      {"sequence": "GCUAGAAAUAAGGCUGCACTT against Plekhg6", "z-score": -1.2},
      {"sequence": "GGCGGCCUUAGUAGAUAUCTT against Acsl4", "z-score": 0.677},
      {"sequence": "GGACUUCACAAGACUUCAATT against Nfam1", "z-score": "2.06 (active)"},
      {"sequence": "GGUGAUUCAGAUAAAAGAGTT against Mbtps1", "z-score": 0.265},
      {"sequence": "GGAAGAUCCGCUUCAACGUTT against Mab21l4", "z-score": 1.2},
      {"sequence": "GGAUAAGGUAAUCUCGGUATT against Olfr710", "z-score": -0.472},
      {"sequence": "GCAAUCUAUAAGAGGUACATT against Axin2", "z-score": 1.79},
      {"sequence": "CCGAAUCUGUCGUCAAGGUTT against Trem3", "z-score": 0.552},
      {"sequence": "GGAGUAACUAUUCCCAAUUTT against Herc1", "z-score": 1.41},
      {"sequence": "CCUACUCGUCUCUUUCACCTT against Tlcd1", "z-score": 0.158},
      {"sequence": "GGUAAAGGGUUCUUGGACATT against Eps15l1", "z-score": -0.156},
      {"sequence": "GAAAAAAUCUAUCUACCCUTT against Hoxb4", "z-score": -0.219},
      {"sequence": "GCCUAUCCGACAACUUAGUTT against Slc25a17", "z-score": 0.136},
      {"sequence": "GGACAAUUCCAGUCAAUAATT against Ccdc115", "z-score": -1.01},
      {"sequence": "CGCCAUGUUUAACAAAUUGTT against Limk2", "z-score": "-2.22 (active)"},
      {"sequence": "GCGAAAGCAGCUGUCGGAATT against Nkx3-1", "z-score": 0.324},
      {"sequence": "CGUUCAGUGUCUGCAGGUUTT against Mrps12", "z-score": -0.0575},
      {"sequence": "CCCUGAAUAAGGCUGAUCUTT against Krt32", "z-score": -0.801},
      {"sequence": "GGAGCUGAAUCAUUAUCUGTT against Rabep1", "z-score": -0.0512},
      {"sequence": "GCCGAACUUCGGAAUUCUGTT against Nf1", "z-score": "2.08 (active)"},
      {"sequence": "GCUGAGACCCAGAUGCAAUTT against Mal", "z-score": 0.858},
      {"sequence": "GCUUCCUACAAUUAAUUCATT against Thap12", "z-score": 0.614},
      {"sequence": "GGUUCUUAACCUCAGCAGUTT against Omg", "z-score": -0.541},
      {"sequence": "GCAGUACGAAAUGGUAUACTT against Chd6", "z-score": -1.7},
      {"sequence": "CCGUAGUAGAGAAAUUACATT against Exoc6", "z-score": 0.419},
      {"sequence": "GGUUCCUACACGAAAGGAUTT against Eif2b4", "z-score": 0.14},
      {"sequence": "GCCUUGGUACACUAAACUCTT against Rhcg", "z-score": -0.426},
      {"sequence": "GGAUAAAUGGUACAUUCAGTT against Coa7", "z-score": 0.958},
      {"sequence": "GGUGAGCAUGGACUAUGAUTT against Syt12", "z-score": -1.09},
      {"sequence": "GGAAGAACUAGAGUCAUAUTT against Eps8l1", "z-score": -0.0721},
      {"sequence": "GGGUUCAAGAGAUGGGAAUTT against Efna5", "z-score": 0.453},
      {"sequence": "GGUCAUGGUCUGAGAUUCUTT against Txnl4a", "z-score": "-2.34 (active)"},
      {"sequence": "GCCAGUAACCAGAAAAUUGTT against Sycp3", "z-score": "-2.01 (active)"},
      {"sequence": "GGCACAUCUCCCUAACACUTT against Mvb12b", "z-score": "-2.02 (active)"},
      {"sequence": "CCCUCAUGUUUCAUUUGUGTT against Glrx3", "z-score": -0.454},
      {"sequence": "GGGAGGAAGUGGAAGUUCUTT against Tsc22d1", "z-score": 0.488},
      {"sequence": "GGGACUGUAAUACCAUGAUTT against Rnase10", "z-score": 0.0343},
      {"sequence": "GGGAUUGGGUAUUUUUUAGTT against B4galt1", "z-score": -0.432},
      {"sequence": "GGCCUUGUACUUACACAAGTT against Rspo1", "z-score": 0.398},
      {"sequence": "GGUCUCACAAAAACAGUUCTT against Casq2", "z-score": -0.317},
      {"sequence": "GGCCAGUUUAAACCAGUCUTT against Frmd6", "z-score": 0.583},
      {"sequence": "GGAUAUUUAUUGUAUCCCATT against Col8a1", "z-score": -0.918},
      {"sequence": "GCUAUGGUAGCUGAUAACATT against Rell1", "z-score": 1.21}
    ]}
  ]
}
